The list is not random: actives were taken first. Their share in the collection is about 3.4%.
FBW7 act = FBW7 E3 ligase activators, primary screen, biochemical, AlphaScreen, human; AlphaScreen FBW7–phospho-cyclin E peptide binding, activator screen; AID 1259310, 2017; actives 0.13% (n = 650,000); F-box/WD repeat-containing protein 7 (Homo sapiens), Q969H0; normalized activity (activation), % at 26.1 µM; in the data active = normalized activity above about 1.9%;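 note: purified mutant Fbw7 with reduced substrate affinity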
TEAD-YAP block = TEAD-YAP interaction inhibition, primary screen, TEAD-YAP interaction inhibitor project, luminescence, HEK-TIYL cells; inhibition, % at 9.12 µM; actives 1.4% (n = 640,000); TEAD-Gal4/YAP UAS-luciferase luminescence; in the data active = inhibition above about 32%;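 note: 0% = median of test compound wells and 100% = reference inhibitor wells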
MITF primary = MITF inhibitors, primary screen, biochemical, AlphaScreen, human; Microphthalmia-associated transcription factor (Homo sapiens), O75030; AlphaScreen MITF homodimerization, bead proximity signal; inhibition, % at 2.6 µM; actives 0.91% (n = 650,000); AID 1259374, 2018; in the data active = inhibition above about 50%;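 note: 0% = vehicle wells with protein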
GPR151 activ = activators of human GPR151, primary screen, cell-based, PathHunter beta-arrestin, luminescence; G-protein coupled receptor 151 (Homo sapiens), Q8TDV0; PathHunter beta-arrestin GPR151 cells; activation, % at 11.2 µM; actives 1% (n = 650,000); in the data active = activation above about 4.9%;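 note: 0% = median of compound wells and 100% = cells with positive control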
Target sequence (Q8TDV0 whole entry, looked up): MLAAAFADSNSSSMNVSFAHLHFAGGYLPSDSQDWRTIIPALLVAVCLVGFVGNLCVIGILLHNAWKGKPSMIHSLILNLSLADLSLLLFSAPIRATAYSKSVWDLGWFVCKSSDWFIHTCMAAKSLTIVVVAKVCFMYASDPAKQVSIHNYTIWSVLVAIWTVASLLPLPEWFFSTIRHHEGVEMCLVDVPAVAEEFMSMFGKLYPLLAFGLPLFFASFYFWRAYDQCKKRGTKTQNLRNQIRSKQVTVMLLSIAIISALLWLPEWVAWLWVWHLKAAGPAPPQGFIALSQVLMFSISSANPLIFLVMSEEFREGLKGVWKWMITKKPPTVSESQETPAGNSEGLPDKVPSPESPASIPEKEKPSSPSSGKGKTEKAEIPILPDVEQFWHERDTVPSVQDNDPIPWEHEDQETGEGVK
GPR151 conf act = GPR151 activators, triplicate retest, confirmation, cell-based, PathHunter beta-arrestin, luminescence; GPR151 PathHunter beta-arrestin cells, 90 min; % of EA-reagent control over plate median; 6,700 tested, under 10 active; shares compounds with GPR151 activ; activation, % at 11.2 µM;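 active = mean percent activation across replicates above the confirmation screen cutoff of 4.91%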
GPR119 counter = GPR119 activators in beta-arrestin cells, counter-screen for GPR151 activator project, cell-based, PathHunter beta-arrestin, luminescence, triplicate; shares compounds with GPR151 activ; 90 min; 0 = compound-well median, 100 = enzyme-acceptor control; activation, % at 11.2 µM; actives 0.3% (n = 6,700);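 active = mean percent activation in the counterscreen above 29.09%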;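 note: counterscreen on off-target GPR119 to flag nonselective hits from the GPR151 activator screen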
An asterisk follows results filed as active; x = no result shown; ! = a repeat was not active.

SMILES	FBW7 act	TEAD-YAP block	MITF primary	GPR151 activ	GPR151 conf act	GPR119 counter
COc1ccc(CC(=O)N2CCN(c3cccc(C)c3C)CC2)cc1	0	16	18	1	x	x
CC(C(=O)c1ccc(Cl)cc1Cl)n1c[n+](N)cn1 (centres undefined)	0	11	-6	5.2*	1	5
O=C(Nc1ccc(-c2cn[nH]c2)cc1)OCc1ccccc1	0	-14	0	-1	x	x
O=C1N[C@@H](Cc2c[nH]c3ccccc23)C(=O)N2CCN(C(=O)Oc3ccc(F)cc3)C[C@H]12	0	-11	-18	14*	0	26
O=c1[nH]c2ccc(S(=O)(=O)NCCO)cc2[nH]1	0	3	2	-1	x	x
Cc1ccc(C(=O)N(C)c2ccccc2)cc1	0	-4	12	5.0*	-1	-5
CCc1cccc(CC)c1NC(=O)CN1C(=O)NC2(CCCCC2C)C1=O (centres undefined)	0	0	-5	6.2*	1	0
Cc1ccn2cc(-c3ccc(NC(=O)c4ccc(Br)cc4)cc3)nc2n1	0	2	-4	5.8*	-1	-14
COc1ccc(C(=O)N/C(=C/c2ccccc2)C(=O)NC(C)C(=O)O)cc1 (centres undefined)	0	3	11	8.7*	1	11
Cc1cccc(C)c1NC(=O)CCC(=O)O	0	2	5	20*	0	-10
O=C(NC(=S)N1CCOCC1)c1cc(-c2ccco2)nc2ccccc12	0	3	-4	3	x	x
CCOc1ccc(-n2c(SCC(=O)Nc3cc(C)on3)nc3c(c2=O)SCC3)cc1	0	-38	4	5.1*	1	5
Cc1nn(-c2ccc(S(N)(=O)=O)cc2)c(C)c1-c1cccc([N+](=O)[O-])c1	0	-17	6	0	x	x
COc1ccc(N2CC(NC(=O)NC(c3ccccc3)c3ccccc3)CC2=O)cc1 (centres undefined)	0	11	-7	6.1*	0	1
CSC1=C(C#N)C(c2ccc3c(c2)OCO3)CC(=O)N1 (centres undefined)	0	-2	-2	5.1*	0	2
CCOC(=O)c1[nH]c(C)c(C(=O)CC(C)(C)C)c1C	0	-26	-2	4	x	x
Cn1c(=O)c2c(NC(=O)c3c(F)cccc3F)ccnc2n(C)c1=O	0	1	6	10*	-1	3
Cc1noc(C)c1COc1ccc(C(=O)OCC(=O)c2ccc(Cl)s2)cc1	0	5	-1	-2	x	x
CCOC(CNc1nc(OC)cc(OC)n1)(OCC)c1ccccn1	0	1	-4	5.0*	1	5
COc1cc(Nc2nc(Nc3ccc4ncccc4c3)nc3c2ncn3Cc2ccc(C(F)(F)F)cc2)cc(OC)c1OC	0	15	-5	0	x	x
O=C(C1CC12CCN(Cc1ccc3c(c1)OCO3)CC2)N1CCN(Cc2ccccn2)CC1 (centres undefined)	0	5	10	1	x	x
CN1CCN(CCC(=O)N/N=C/c2ccc(O)cc2O)CC1	0	1	-77	0	x	x
CCN(CC(N)=O)S(=O)(=O)c1cc(Cl)ccc1Cl	0	-3	-15	5.0*	1	3
Cc1nn(-c2ccccc2)c2c1C(c1ccccc1Cl)C(C#N)=C(N)O2 (centres undefined)	-1	-4	18	-2	x	x
Cc1cccc(CNC(=O)C2CC23CCN(C(=O)c2cc(-c4ccccc4)no2)CC3)n1 (centres undefined)	0	9	3	3	x	x
COCCCNc1ccc([N+](=O)[O-])cc1C(=O)N(C)C1CCCCC1	0	2	9	3	x	x
O=C(O)CN1CCOCCOCCN(CC(=O)O)CCOCCOCC1	0	3	3	5.9*	0	-3
C=CCN(c1ccccc1)C(C(=O)Nc1ccc2c(c1)OCO2)c1ccc(Cl)cc1 (centres undefined)	1	6	7	0	x	x
CCCCn1c2ccccc2c2nc3cc(OC)c(OC)cc3nc21	2	3	-5	-1	x	x

Screening data: PubChem, The Scripps Research Institute Molecular Screening Center
